Assay [1] addresses ATP-dependent 6-phosphofructokinase (Trypanosoma brucei brucei) (UniProt O15648). The assay can be described thus: qHTS Assay to Find Inhibitors of T. brucei phosphofructokinase: hit validation (AID 492961). Note: % is set by controls: 0 for no effect and ±100 for the full control effect. The method in brief:
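Luminescence from ADP-Glo reports ADP generated as T. brucei PFK (1.25 nM) phosphorylates 0.5 mM fructose-6-phosphate using 0.1 mM ATP. Reactions ran 45 min at room temperature, pH 8.0.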
For orientation: qHTS replaces the single test concentration by a dilution series.

A short description of assay [2]: qHTS profiling for inhibitors of Plasmodium falciparum proliferation (AID 504749).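 For activity, negative = inhibition: 0% = DMSO vehicle and full inhibition = artemisinin control.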 For all read-outs here: nearly all actives have a fitted effect of over 60% in size. Note: potency is the fitted concentration of half-maximal effect. The following applies: P. falciparum in erythrocytes, SYBR Green DNA, 72 h; for activity, negative = inhibition: at 28.7 µM (top of the series). The method in brief: (§1)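 Each compound contacts P. falciparum-infected red blood cells for 72 h at 37 C; lysis buffer (Tris, EDTA, saponin, Triton X, SYBR Green I) is added and fluorescence measured next morning; values normalized to controls.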

Assay [3] relates to 3D7. The assay is described as above. The following applies: P. falciparum in erythrocytes, SYBR Green DNA, 72 h; series mostly up to 28.7 µM. The essentials:
as §1

Assay [4] deals with 7G8. The assay is described as above. The following applies: P. falciparum in erythrocytes, SYBR Green DNA, 72 h; series mostly up to 28.7 µM. The essentials:
as §1

The test system of assay [5] is AS120. The assay is described as above. The note with it: P. falciparum in erythrocytes, SYBR Green DNA, 72 h; series mostly up to 28.7 µM. The method in brief: as §1
Assay [6] has as its system ATS189. The assay is described as above. The note with it: P. falciparum in erythrocytes, SYBR Green DNA, 72 h; series mostly up to 28.7 µM. The essentials:
as §1

Assay [7] has as its system CP185. The assay is described as above. The note with it: P. falciparum in erythrocytes, SYBR Green DNA, 72 h; series mostly up to 28.7 µM. The method in brief:
as §1

Assay [8] deals with CP191. Described as above. The following applies: P. falciparum in erythrocytes, SYBR Green DNA, 72 h; series mostly up to 28.7 µM. The essentials:
as §1

Assay [9] concerns CP192. Described as above. The note with it: P. falciparum in erythrocytes, SYBR Green DNA, 72 h; series mostly up to 28.7 µM. The essentials: as §1
The subject of assay [10] is CP194. The description is as above. The following applies: P. falciparum in erythrocytes, SYBR Green DNA, 72 h; series mostly up to 28.7 µM. The method in brief:
as §1

For assay [11], the system named is CP201. The assay is described as above. The note with it: P. falciparum in erythrocytes, SYBR Green DNA, 72 h; series mostly up to 28.7 µM. The method in brief: as §1
Assay [12] deals with CP203. The assay is described as above. The following applies: P. falciparum in erythrocytes, SYBR Green DNA, 72 h; series mostly up to 28.7 µM. The method in brief: as §1
In assay [13] the test system is CP237. The description is as above. The following applies: P. falciparum in erythrocytes, SYBR Green DNA, 72 h; series mostly up to 28.7 µM. The method in brief:
as §1

Assay [14] relates to CP238. The assay is described as above. The note with it: P. falciparum in erythrocytes, SYBR Green DNA, 72 h; series mostly up to 28.7 µM. The method in brief:
as §1

For assay [15], the system named is CP247. The assay is described as above. The following applies: P. falciparum in erythrocytes, SYBR Green DNA, 72 h; series mostly up to 28.7 µM. The method in brief: as §1
Assay [16] deals with CP286. Described as above. The following applies: P. falciparum in erythrocytes, SYBR Green DNA, 72 h; series mostly up to 28.7 µM. The method in brief: as §1
For assay [17], the system named is DFO2036. The description is as above. The following applies: P. falciparum in erythrocytes, SYBR Green DNA, 72 h; series mostly up to 28.7 µM. The essentials:
as §1

The test system of assay [18] is DIV30. The description is as above. The note with it: P. falciparum in erythrocytes, SYBR Green DNA, 72 h; series mostly up to 28.7 µM. The essentials: as §1
For assay [19], the system named is HB3. The assay is described as above. The following applies: P. falciparum in erythrocytes, SYBR Green DNA, 72 h; series mostly up to 28.7 µM. The essentials:
as §1

In assay [20] the test system is P94_40. The description is as above. The note with it: P. falciparum in erythrocytes, SYBR Green DNA, 72 h; series mostly up to 28.7 µM. The method in brief: as §1

Molecules are shown by their SMILES. Results filed as inconclusive are left out. Unmarked numbers belong to inactive results. The source made the active and inactive calls. Calls come from the whole dose curve; as a rule, active = well fitted curve in the direction sought with a large enough effect; inconclusive = small, poorly fitted or top-dose-only effect, or another doubt; inactive = no such curve, though single readings can be large; an effect the other way counts as inactive or inconclusive.

ATP-dependent 6-phosphofructokinase (Trypanosoma brucei brucei), sequence (O15648 whole entry, looked up): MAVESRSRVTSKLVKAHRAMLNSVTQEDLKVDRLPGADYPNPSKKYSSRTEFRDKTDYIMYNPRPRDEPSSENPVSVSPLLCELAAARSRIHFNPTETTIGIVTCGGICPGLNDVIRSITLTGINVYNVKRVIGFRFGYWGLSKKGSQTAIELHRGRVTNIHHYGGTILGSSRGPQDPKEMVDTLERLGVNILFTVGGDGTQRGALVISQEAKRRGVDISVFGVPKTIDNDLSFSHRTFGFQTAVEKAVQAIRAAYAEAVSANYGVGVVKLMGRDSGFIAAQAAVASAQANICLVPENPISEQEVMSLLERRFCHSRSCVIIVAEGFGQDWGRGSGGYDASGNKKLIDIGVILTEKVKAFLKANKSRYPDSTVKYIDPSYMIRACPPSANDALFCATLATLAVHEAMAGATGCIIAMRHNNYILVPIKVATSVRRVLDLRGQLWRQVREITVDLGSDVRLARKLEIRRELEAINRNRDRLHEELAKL

For the compound `CC(=O)NC1[C@H](O)C[C@@](O)(C(=O)O)O[C@H]1[C@H](O)[C@H](O)CO` (stereo partly specified), the Potency entry in assay [1], in [3], in assay [4], in assay [5], in [6] and in [7] was “inactive” each time. For the same compound, the Potency entry in assay [8], in [9], in assay [10], in [11], in assay [12] and in [13] was “inactive” each time. Besides, the Potency entry in [14], in assay [15], in assay [16], in assay [17], in assay [18] and in assay [19] was “inactive” throughout. The Potency result in assay [20] was “inactive”. The activity, negative = inhibition is 5.53% in [2] (parasite line A) and -8.73% in [2] (parasite line B).
Consider `O=[N+]([O-])O[C@H]1CO[C@H]2[C@@H]1OC[C@H]2O`, for which the Potency result in [1], in assay [3], in [4], in assay [5], in [6] and in assay [7] was “inactive” each time. Also, the Potency entry in assay [8], in assay [9], in assay [10], in assay [11], in assay [12] and in assay [13] was “inactive” in each case. Also, the Potency result in [14], in assay [15], in [16], in assay [17], in assay [18] and in assay [19] was “inactive” throughout. For the same compound, in assay [20], the Potency result was “inactive”. Moreover, the activity, negative = inhibition was 14.3% in assay [2] (parasite line A) and -1.17% in assay [2] (parasite line B).
As for `C=C(NCc1ccccc1)c1ccccc1O`, the Potency result in assay [1], in assay [3], in assay [4], in assay [5], in assay [6] and in assay [7] was “inactive” in each case. The Potency result in assay [8], in [9], in [10], in assay [11], in assay [12] and in assay [13] was “inactive” in each case. The Potency entry in assay [14], in [15], in assay [16], in [17], in assay [18] and in assay [19] was “inactive” each time. In [20], the Potency entry is “inactive”. The figures for the activity, negative = inhibition in [2] (parasite line A) and in assay [2] (parasite line B) were 12.8% and 10.7%, respectively.
In the case of `CO/N=C(/C(=O)N[C@@H]1C(=O)N2C(C(=O)O)=C(CSc3nc(C)c(CC(=O)O)s3)CS[C@H]12)c1csc(N)n1`, the Potency result in assay [1], in assay [3], in assay [4], in assay [5], in assay [6] and in [7] was “inactive” in each case. Further, the Potency entry in [8], in [9], in [10], in assay [11], in assay [12] and in [13] was “inactive” each time. Also, the Potency result in assay [14], in assay [15], in assay [16], in [17], in assay [18] and in assay [19] was “inactive” throughout. For the same compound, the Potency result in [20] is “inactive”. In addition, the figures for the activity, negative = inhibition in [2] (parasite line A) and in [2] (parasite line B) were 5.91% and 4.95%, respectively.
With `C=CC1CN2CCC1CC2[C@@H](O)c1ccnc2ccc(OC)cc12` (stereo partly specified), the Potency result in assay [1] is “inactive”. Also, the Potency in assay [2] (parasite line A) is 50.1 nM (active); in assay [2] (parasite line B), 56.2 nM (active); in assay [3], 79.4 nM (active); in [4], 50.1 nM (active); in [5], 398 nM (active); in [6], 316 nM (active). Further, the Potency in [7] was 501 nM (active); in assay [8], 224 nM (active); in assay [9], 757 nM (active); in assay [10] it was 536 nM (active); in [11] it was 1070 nM (active); in assay [12], 426 nM (active). Besides, the Potency in assay [13] was 891 nM (active); in [14] it was 891 nM (active); in [15], 1000 nM (active); in assay [16] it was 282 nM (active); in assay [17], 708 nM (active); in [18] it was 338 nM (active). The Potency in assay [19] is 158 nM (active); in assay [20], 251 nM (active).
As for `COc1cccc2c1C(=O)c1c(O)c3c(c(O)c1C2=O)C[C@@](O)(C(=O)CO)C[C@@H]3OC1CC(N)C(O)C(C)O1` (stereo partly specified), in assay [1], the Potency entry was “inactive”. The Potency was 2000 nM (active) in assay [2] (parasite line A); 3160 nM (active) in [2] (parasite line B); 1000 nM (active) in assay [3]; 316 nM (active) in [4]; 2240 nM (active) in assay [5]; 2510 nM (active) in assay [6]. The Potency in [7] is 2240 nM (active); in [8], 2240 nM (active); in assay [9] it was 1900 nM (active); in assay [10], 4780 nM (active); in assay [11], 3790 nM (active); in assay [12], 4780 nM (active). Also, the Potency in assay [13] was 891 nM (active); in [14], 2240 nM (active); in assay [15] it was 2240 nM (active); in assay [16], 398 nM (active); in [17] it was 2000 nM (active); in assay [18], 4260 nM (active). Besides, the Potency in [19] and in assay [20] was 2000 nM (active) each time.

The record behind these values is PubChem BioAssay (NCATS).
